About 83,000 compounds went through this panel and 20% of them were active in at least one assay; those are over-represented in the sample as a whole.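 Compound tested at a single concentration for 48 hours in 96-well plates; a percent growth value below 10 was scored as active.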 A number with no mark means an inactive call. Calls of active or inactive are those of the source.
Columns and labels:
Assay in all cases: NCI-60 one-dose screen, 48 h (100 = growth as untreated, 0 = no growth, -100 = all killed)
Settings in all cases: 10 µM unless noted
T-47D breast = system: T-47D breast
BT-549 breast = system: BT-549 breast
MDA-MB-435 melanoma = system: MDA-MB-435 melanoma
MCF7 breast = system: MCF7 breast
HCT-116 colon = system: HCT-116 colon
HCC-2998 colon = system: HCC-2998 colon
KM12 colon = system: KM12 colon
MDA-MB-468 breast = system: MDA-MB-468 breast

Compound | growth (T-47D breast) | growth (BT-549 breast) | growth (MDA-MB-435 melanoma) | growth (MCF7 breast) | growth (HCT-116 colon) | growth (HCC-2998 colon) | growth (KM12 colon) | growth (MDA-MB-468 breast)
Cn1cc(-c2nc(N)nnc2-c2c[nH]c3ccc(F)cc23)c2cc(Br)cnc21 | 43.5% | -42.4% (active) | -39.4% (active) | 4.55% (active) | -14.8% (active) | -40.9% (active) | -21.7% (active) | -20.2% (active)
Cc1cc(C)cc(C(=O)Nc2cccc(-c3cn(-c4ccc(S(N)(=O)=O)cc4)nn3)c2)c1 | 35% | 67.8% | 85.9% | 31.5% | 39.8% | 49.9% | 36.1% | 41%
N#Cc1c(-c2ccccc2Cl)cc(-c2ccc3ccccc3c2)[nH]c1=O | -21.3% (active) | 3.43% (active) | 61.7% | 44.4% | 17.9% | 49.1% | 74.4% | 5.01% (active)
S=C(Nc1ccc(OCc2nc3ccccc3[nH]2)cc1)NC1CCCCC1 | 88.5% | 109% | 105% | 75.3% | 102% | 111% | 82.1% | 107%
CC(=O)Oc1ccccc1C(=O)[Se]C(=NC1CCCCC1)NC1CCCCC1 | -43.3% (active) | -91.7% (active) | -77.2% (active) | -82.1% (active) | -69.9% (active) | -92.6% (active) | -67.8% (active) | -77.8% (active)
CCN(CC)C(=O)N/C(N)=N/c1nc2ccccc2s1 | 12.6% | 16.5% | 37.5% | 37.6% | 43.4% | 88.2% | 73.9% | 5.79% (active)
COc1ccc(NC(=O)c2sc3nc(C(C)C)ccc3c2N)cc1 | 42% | 88.5% | 87.5% | 79.5% | 94.7% | 100% | 78.2% | 55.8%
CC1=C(C(=O)OCc2ccccc2)C(c2c(O)cc(O)cc2O)n2c(nc3ccccc32)N1 (configuration not stated) | 62.6% | 55% | 1.29% (active) | 25% | 26.1% | 86.4% | 46.3% | -27.4% (active)
Cc1c(C(=O)NNC(=O)Nc2ccc(Cl)cc2)nnn1-c1ccc(Br)cc1 | 88.8% | 102% | 99.7% | 85% | 90.7% | 106% | 103% | 91%
O=C(N=Nc1c(O)[nH]c2ccc(Cl)cc12)c1ccc2nc(-c3ccccc3)[nH]c2c1 | 30.1% | 109% | 79.7% | 4.1% (active) | 59.4% | 10.3% | 91.2% | -31.3% (active)
C=C1CC[C@@H]2[C@]3(C)COC(c4ccco4)O[C@@H]3CC[C@@]2(C)[C@@H]1C/C=C1/C(=O)OCC1OC(C)=O (some centres not stated) | 45.5% | -4.43% (active) | 31.9% | 13.4% | -52% (active) | 31.8% | 52.4% | -2.37% (active)
N#Cc1c(-c2ccc(Cl)cc2)nc2n[nH]c(-c3ccc(Cl)cc3)c2c1-c1cccs1 | 6.48% (active) | 55.4% | 60.5% | 44.7% | 35.4% | 69.3% | 42% | 50.8%
N#Cc1ccc(C(=O)Nn2c(N)cc3ccccc3c2=O)cc1 | 54.3% | 85.4% | 107% | 39.3% | 81.7% | 108% | 103% | 76.4%
COC(=O)C[C@](O)(CCCC(C)(C)O)C(=O)O[C@H]1C(OC)=C[C@@]23CCCN2CCc2cc4c(cc2[C@@H]13)OCO4 | -7.62% (active) | -29.9% (active) | -26.8% (active) | -17.7% (active) | -29.4% (active) | -61.3% (active) | -15.6% (active) | -36.6% (active)
O=c1[nH]n(C(=S)N/N=C/c2ccccc2Cl)c(=O)c2ccccc12 | 12.2% | -57.5% (active) | 22.4% | 10.7% | -83.4% (active) | -36.5% (active) | 8.85% (active) | -26.7% (active)
O=C(N=Nc1c(O)[nH]c2ccc([N+](=O)[O-])cc12)c1ccc2nc(-c3ccccc3)[nH]c2c1 | 12.5% | 53.4% | 79.1% | 18.7% | 10.7% | 27.4% | 99.5% | 10.6%
CC1=C(C(=O)OCc2ccccc2)C(c2ccc(-n3cncn3)cc2)n2c(nc3ccccc32)N1 (configuration not stated) | 65.1% | 52.9% | -12.5% (active) | 13.1% | 41.3% | 75.4% | 39.5% | -18.8% (active)
Cc1c(C(=O)NNC(=O)c2ccc(Cl)cc2)nnn1-c1ccc(Cl)cc1 | 89.9% | 94.1% | 98.5% | 81.2% | 85.3% | 109% | 101% | 89.4%
COc1cc(-c2ccc(/C=N/NC(=O)c3[nH]c4ccc(Br)cc4c3-c3ccccc3)s2)cc(OC)c1OC | 73.9% | 85.9% | 92.2% | 72.1% | 68.2% | 101% | 82.3% | 96.7%
CC1=C(C(=O)c2ccccc2)C(c2cccc3ccccc23)n2c(nc3ccccc32)N1 (configuration not stated) | 89.9% | 61.1% | 72.6% | 38.1% | 31.7% | 95.5% | 90.6% | -12.7% (active)
N#Cc1c(-c2ccc(Br)cc2)nc2n[nH]c(-c3ccc(Br)cc3)c2c1-c1ccc(F)cc1 | 74.6% | 107% | 102% | 78.7% | 95.3% | 108% | 105% | 110%
COc1ccc(/C=C2\C(=O)Nc3ccc(Cl)cc32)cc1OCc1ccccn1 | 51.9% | 46.1% | 75.1% | 34.7% | 21.1% | 79.6% | 75.2% | 59%
O=c1c2ccccc2nc(-c2ccccc2)n1/N=C/c1ccc2ccccc2c1 | 56.4% | 51.8% | 55% | 34.2% | 22.1% | 57.5% | 45% | 67.2%
C#CCOc1cc(N(CC)CC)ccc1C(C(=O)NC(C)(C)C)N(C(=O)C1CCc2cc(F)ccc2O1)c1cc(C)cc(C)c1 (configuration not stated) | 18.8% | 43.1% | 47.1% | 14.9% | 11.4% | 54.6% | 25.9% | 24.3%
CC(C)c1ccc2c(N)c(C(=O)Nc3ccc(C(F)(F)F)cn3)sc2n1 | 23.2% | 42.1% | 54.8% | 36.9% | 47.3% | 96.1% | 57% | 14.8%
CCN1C(=O)/C(=N\N=C(/C)c2ccc3c(c2)Nc2ccccc2S3)c2cc(Cl)ccc21 | 34.3% | 48.8% | 29.6% | 17.6% | 48.8% | 102% | 47.3% | 9.33% (active)
CC1=C(C(=O)c2ccccc2)C(c2ccc(-n3cncn3)cc2)n2c(nc3ccccc32)N1 (configuration not stated) | 83.6% | 67.4% | 94% | 66.7% | 73% | 109% | 94.6% | 95.6%
CSc1ccccc1NC(=O)c1ccc2nn(/C(C#N)=C/c3ccccn3)nc2c1 | -78.4% (active) | -98.4% (active) | -18.2% (active) | -82.4% (active) | -97.4% (active) | -94.5% (active) | -44.9% (active) | -84.2% (active)
O=C(O)c1ccc(-c2ccc(/C=N/NC(=O)c3[nH]c4ccc(Br)cc4c3-c3ccccc3)o2)cc1 | 15.1% | -7.86% (active) | -49.6% (active) | 9.15% (active) | 9.56% (active) | 5.76% (active) | 11.9% | -12.4% (active)

Reference: PubChem BioAssay (NCI)
